This is a sample that favours compounds with a hit; in the whole collection about 7.4% have one here.
NPC1 prom act = NPC1 promoter activation; Huh7 NPC1 promoter luciferase reporter, 24 h; Potency, µM (series often up to 9.22 µM), inactives show top-dose activation, most hits filed as activators; 320,000 tested, 2.4% active; AID 485313; also: % of control where 0% means no effect; nearly all actives have a fitted effect of over 60% in size
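Readout is luciferase luminescence, reflecting NPC1 promoter activation in stably transfected Huh7 cells after 24 h compound exposure at 37 °C in reduced-serum medium with 10% FBS.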
p53 reactivation = mutant p53 re-activation in reporter cells; H1299 p53-A138V BP100-luciferase reporter, luminescence, 24 h; Potency, µM (highest dose often 92.2 µM), without a hit: at the top dose activity change, positive = activation, most hits filed as activators; 320,000 tested, 0.063% active; AID 504706; also: % of control where 0% means no effect; nearly all actives have a fitted effect of over 45% in size
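p53-null H1299 cells stably carrying temperature-sensitive p53-A138V and a BP100-luciferase reporter were pinned with compounds (4-point, 1:5 series) and held 24 hrs at 37 deg C. Luminescence was read 10 min after detection reagent.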
FLuc counter = inhibits or activates purified firefly luciferase, miR-21 counter-screen. purified FLuc, Km substrates, luminescence inhibition. Potency, µM (series often up to 57.5 µM), for the others: at the highest dose activity change, negative = inhibition, usual class: inhibitors. P08659. 360,000 tested, 6.9% active;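 also: plate controls were vehicle for no effect and reference inhibitor for full effect; nearly all actives have a fitted effect of over 55% in size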
Target sequence (P08659 whole entry, looked up): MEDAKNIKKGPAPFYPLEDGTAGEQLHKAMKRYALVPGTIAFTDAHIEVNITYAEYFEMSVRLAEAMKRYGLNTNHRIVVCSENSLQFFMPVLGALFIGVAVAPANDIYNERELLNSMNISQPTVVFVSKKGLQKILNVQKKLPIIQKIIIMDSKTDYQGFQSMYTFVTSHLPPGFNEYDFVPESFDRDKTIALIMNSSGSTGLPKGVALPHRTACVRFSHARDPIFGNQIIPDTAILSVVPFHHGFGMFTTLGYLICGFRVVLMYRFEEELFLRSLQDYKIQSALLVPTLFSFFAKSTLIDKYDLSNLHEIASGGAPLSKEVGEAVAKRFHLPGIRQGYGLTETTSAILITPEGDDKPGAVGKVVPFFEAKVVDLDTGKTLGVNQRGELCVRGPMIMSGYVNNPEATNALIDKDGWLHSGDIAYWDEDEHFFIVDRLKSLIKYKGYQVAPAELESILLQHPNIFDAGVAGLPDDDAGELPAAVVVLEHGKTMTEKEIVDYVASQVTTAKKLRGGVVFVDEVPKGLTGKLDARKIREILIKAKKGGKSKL
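Biochemical qHTS of compounds, final roughly 60 µM downward over six points, against 10 nM purified firefly luciferase using Km concentrations of substrates (10 uM D-luciferin, 10 uM ATP) in Tris acetate pH 7.5 buffer; luminescence output.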
SMN2 splice up = enhancers of SMN2 splice variant expression; 210,000 tested, 2.8% active; AID 1458; HEK293 SMN2-luciferase splicing reporter, luminescence, 30-36 h; Potency, µM (highest dose often 46.1 µM), for inactives: at the highest dose activity change, positive = activation, most hits filed as activators; also: % of control where 0% means no effect; nearly all actives have a fitted effect of over 55% in size
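HEK293 cells carry an SMN2 […]–luciferase reporter in which exon 7 inclusion puts luciferase in frame. Cells were plated 10-12 h before compound addition, then incubated 30-36 h at 37C. ONE-Glo luminescence was read; sodium butyrate at 4.5 mM final served as control.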
ELG1 genotoxic = inducers of genotoxicity in HEK293T ELG1-luciferase cells; Potency, µM (highest dose often 46 µM), inactives show at the top dose activity change, positive = activation, actives largely listed as activators; HEK293T ELG1-luciferase reporter, luminescence, 16 h; AID 504466; 330,000 tested, 1.3% active; also: % of control where 0% means no effect; nearly all actives have a fitted effect of over 60% in size
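Quantitative HTS format in 1536-well plates. HEK293T ELG1-luciferase reporter cells receive test compound and are incubated 16 hr at 37 °C, 5% CO2; ONE-Glo added, 30 min room temperature, then luminescence read.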
Rab9 prom act = Rab9 promoter activation. Huh7 Rab9 promoter-luciferase reporter, luminescence, 24 h. AID 485297. 320,000 tested, 2.8% active. Potency, µM (highest dose often 9.22 µM), for inactives: at the top dose activation, negative = inhibition, most hits filed as activators; also: % of control where 0% means no effect; nearly all actives have a fitted effect of over 60% in size
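Luminescence read-out: Huh7 cells stably expressing Rab9-luciferase, treated 24 h with compound at 37 °C, then lysed with luciferase reagent for 10 min at ambient before reading.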
Starred values were filed as active, the others as inactive; ? = inconclusive; . = no result given; [ ] = remark or other dose. Calls follow the shape of the dose curve; as a rule, active = well fitted curve in the direction sought with a large enough effect; inconclusive = small, poorly fitted or top-dose-only effect, or another doubt; inactive = no such curve, though single readings can be large; an effect the other way counts as inactive or inconclusive. Potency is read from the fitted curve at half-maximal effect.

SMILES	NPC1 prom act	p53 reactivation	FLuc counter	SMN2 splice up	ELG1 genotoxic	Rab9 prom act
Fc1ccc(C[n+]2csc3ccccc32)cc1	-4%	8%	7.6µM*	2%	4%	2%
O=C(O)c1ccc(N/N=C/c2ccc(-c3cc(Cl)ccc3Cl)o2)cc1	?	18%	9.5µM*	.	?	?
CC(=O)OC[C@H]1O[C@@H](n2ncc(=O)[nH]c2=O)[C@H](OC(C)=O)[C@@H]1OC(C)=O	-5%	4%	-2%	10µM*	-13%	1%
COc1ccc(-c2nnc(SCc3c(C)noc3C)o2)cc1	17%	9%	19µM*	-11%	1%	0%
COc1cccc(/C=C/C(=O)Nc2ccc3nc4n(c(=O)c3c2)CCCC4)c1OC	5%	-2%	12µM*	.	-11%	9%
CCOc1ccc(-c2cn(-c3ccc(C)cc3)c(SCC(=O)Nc3ccc(C)cc3)n2)cc1	.	.	-5%	.	.	.
O=C(O)c1cccc(NC(=O)c2cccc(S(=O)(=O)N3CCCCC3)c2)c1	?	?	6µM*	24%	?	2.8µM*
CCc1ccc(C(=O)Nn2cnc3ccccc3c2=O)cc1	2.5µM*	?	8.5µM*	.	?	2.2µM*
CC1(C)Cc2c(sc(NC(=O)C(=O)N3CCCC3)c2C(=O)O)CO1	1%	3%	-2%	.	3%	-5%
COc1cc(Cl)ccc1OCc1cc(C(=O)N2C[C@]3(C)C[C@H]2CC(C)(C)C3)no1	?	25%	19µM*	.	?	1.8µM*
O=C(N/N=C/c1cccc(OC(=O)N2CCOCC2)c1)c1cccs1	17%	?	9.5µM*	5%	3%	19%
O=C(CSc1ccccn1)Nc1ccc2c(c1)OCCO2	4µM*	12%	8.5µM*	.	?	2.5µM*
C[C@H]([C@H](C)N1CC(=O)NC(=O)C1)N1CC(=O)NC(=O)C1	.	.	.	-10%	.	.
[O-]/[N+](=C\c1ccco1)c1ccc(Cl)cc1	21%	?	?	.	?	29%
Cc1ccccc1N1CC(c2nnc(NC(=O)c3ccco3)s2)CC1=O (centres undefined)	.	.	-18%	.	.	.
COC(=O)c1ccccc1NS(=O)(=O)c1cc2c(cc1C)N(C)CCO2	.	.	-10%	.	.	.
O=C(COc1cccc(NC(=O)c2ccccc2)c1)c1ccccc1	-3%	6%	15µM*	.	0%	-3%
CCOC(=O)CCSc1nc(C)c2cc(C)ccc2n1	16%	?	9.5µM*	-6%	18µM*	22%
Cc1ccc(NC(=O)CCc2c(C)nn(-c3ccc(N4CCOCC4)nn3)c2C)cc1	6%	9%	?	.	11%	25%
O=C(Nc1ccc2c(c1)CCC2)c1cnc(Cl)c(Cl)c1	3%	?	3µM*	?	?	30%
CNc1ccc(/C=C2\COc3ccccc3C2=O)cc1[N+](=O)[O-]	25%	0%	1.9µM*	10%	4%	?
COC(=O)C1=C(C)NC(=O)/C1=C\c1cc(C)n(-c2ccccc2)c1C	20%	1%	11µM*	152%	1%	?
Cc1cc(C)nc(SCCc2cccc[n+]2C)n1	.	.	.	-2%[9.22 µM]	.	.
[O-]/[N+](=C/c1ccc(F)cc1)c1ccc(Cl)cc1	?	?	4.8µM*	11%	16µM*	18%
Cc1ccc(N=CC=C2OC(C)(C)C(C)(C)O2)c(C)c1	0%	-13%	7.6µM*	0%	2%	-2%
O=[N+]([O-])c1ccc(O)c(-c2nn[nH]n2)c1	13%	?	27µM*	-3%	?	27%
C/C(=N\NC(=O)c1n[nH]c2c1CCC2)c1cccs1	?	-10%	0.6µM*	.	?	?
CN1C(=O)/C(=C/C=C2\SCCN2C)SC1=S	2.5µM*	?	1.9µM*	2.5µM*	?	3.2µM*
